# Assay results taken from the supplement of paper PMC8728848.
# This is one part of a sample in which the strongest signals are shown more often than they occur.
# B1: CLEC7A (Homo sapiens), Q9BXN2 (protein)
# chain: MEYHPDLENLDEDGYTQLHFDSQSNTRIAVVSEKGSCAASPPWRLIAVILGILCLVILVIAVVLGTMAIWRSNSGSNTLENGYFLSRNKENHSQPTQSSLEDSVTPTKAVKTTGVLSSPCPPNWIIYEKSCYLFSMSLNSWDGSKRQCWQLGSNLLKIDSSNELGFIVKQVSSQPDNSFWIGLSRPQTEVPWLWEDGSTFSSNLFQIRTTATQENPSPNCVWIHVSVIYDQLCSVPSYSICEKKFSM
# B2: TbCVNHOb (Tuber borchii) (protein)
# chain: MSFYASSEDVRTIEEGGRTWLVGRARRADGSWQDIKLDLDNIIGNRDGHLTWGEQNFTQSASDIRFNFEGGSNVPVLRAKLRNAAGGEQESDLNLGERLTNNNGDLVFN
# Assays:
# Experiment in all cases: glycan array binding signal (z-score within array); higher = stronger binding
# Conditions in all cases: glycan notation: IUPAC condensed, linker removed
# [1] = target: Fuc(a1-2)Gal(b1-3)GalNAc(b1-3)Gal(a1-4)Gal(b1-4)Glc
# Outline: (§1)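 The Consortium for Functional Glycomics database supplied 3228 glycan arrays, of which those lacking an available protein sequence were dropped. The binding signal, a within-array Z-score, was averaged across arrays of the same protein sequence and across linkers. Negative scores can be read as non-binding.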
# Fuc(a1-2)Gal(b1-4)GlcNAc = target: Fuc(a1-2)Gal(b1-4)GlcNAc
# Outline: as §1
# [2] = target: Fuc(a1-3)[Gal(b1-4)]GlcNAc(b1-4)Gal(b1-4)[Fuc(a1-3)]GlcNAc(b1-4)Gal(b1-4)[Fuc(a1-3)]GlcNAc
# Outline: as §1
# [3] = target: Fuc(a1-3)[GalNAc(b1-4)]GlcNAc
# Outline: as §1
# [4] = target: Gal(b1-4)GlcNAc(b1-3)Gal(b1-4)Glc
# Outline: as §1
# Gal3S(b1-4)GlcNAc6S = target: Gal3S(b1-4)GlcNAc6S
# Outline: as §1
# Gal3S6S(b1-4)GlcNAc6S = target: Gal3S6S(b1-4)GlcNAc6S
# Outline: as §1
# [5] = target: GalNAc(b1-3)Gal(a1-4)Gal(b1-4)GlcNAc
# Outline: as §1
# GlcNAc(b1-3)GalNAc = target: GlcNAc(b1-3)GalNAc
# Outline: as §1
# [6] = target: GlcNAc(b1-4)GlcNAc(b1-4)GlcNAc(b1-4)GlcNAc(b1-4)GlcNAc
# Outline: as §1
# Kdn(a2-3)Gal(b1-4)GlcNAc = target: Kdn(a2-3)Gal(b1-4)GlcNAc
# Outline: as §1
# [7] = target: Man(a1-3)[Man(a1-6)]Man(a1-6)[Man(a1-2)Man(a1-3)]Man(b1-4)GlcNAc(b1-4)GlcNAc
# Outline: as §1
# [8] = target: Neu5Ac(a2-3)Gal(b1-4)GlcNAc6S
# Outline: as §1
# [9] = target: Neu5Ac(a2-6)Gal(b1-4)GlcNAc6S
# Outline: as §1
# [10] = target: Neu5Ac(a2-8)Neu5Ac(a2-8)Neu5Ac
# Outline: as §1
# [11] = target: Neu5Ac(a2-8)Neu5Ac(a2-8)Neu5Ac(a2-3)Gal(b1-4)Glc
# Outline: as §1
# [12] = target: Fuc(a1-2)Gal(b1-3)GlcNAc(b1-3)Gal(b1-4)Glc
# Outline: as §1
# [13] = target: Fuc(a1-2)[GalNAc(a1-3)]Gal(b1-4)Glc
# Outline: as §1
# Fuc(a1-3)GlcNAc = target: Fuc(a1-3)GlcNAc
# Outline: as §1
# [14] = target: Fuc(a1-3)[Gal(b1-4)]Glc6S
# Outline: as §1
# Gal(b1-3)GalNAc = target: Gal(b1-3)GalNAc
# Outline: as §1
# [15] = target: Gal(b1-3)GalNAc(b1-4)[Neu5Ac(a2-3)]Gal(b1-4)Glc
# Outline: as §1
# [16] = target: Gal(b1-3)GlcNAc(b1-3)Gal(b1-4)Glc
# Outline: as §1
# [17] = target: Gal(b1-3)[Neu5Ac(a2-6)]GlcNAc(b1-6)Gal(b1-4)Glc
# Outline: as §1
# Gal4S(b1-4)GlcNAc = target: Gal4S(b1-4)GlcNAc
# Outline: as §1
# Gal4S6S(b1-4)GlcNAc = target: Gal4S6S(b1-4)GlcNAc
# Outline: as §1
# Glc(b1-4)Glc = target: Glc(b1-4)Glc
# Outline: as §1
# [18] = target: GlcNAc(b1-3)Gal(b1-4)GlcNAc(b1-3)Gal(b1-4)GlcNAc
# Outline: as §1
# [19] = target: Man(a1-2)Man(a1-2)Man(a1-3)Man
# Outline: as §1
# [20] = target: Man(a1-2)Man(a1-6)[Man(a1-3)]Man(a1-6)[Man(a1-2)Man(a1-2)Man(a1-3)]Man
# Outline: as §1
# [21] = target: Neu5Ac(a2-3)Gal(b1-4)GlcNAc(b1-3)Gal(b1-4)GlcNAc(b1-3)Gal(b1-4)GlcNAc
# Outline: as §1
# [22] = target: Neu5Ac(a2-6)Gal(b1-4)GlcNAc(b1-2)Man(a1-3)[GlcNAc(b1-2)Man(b1-4)GlcNAc(b1-2)Man(a1-6)]Man(b1-4)GlcNAc(b1-4)GlcNAc
# Outline: as §1
# Neu5Ac(a2-6)GalNAc = target: Neu5Ac(a2-6)GalNAc
# Outline: as §1
Binder,glycan array binding signal (z-score) [1],glycan array binding signal (z-score) (Fuc(a1-2)Gal(b1-4)GlcNAc),glycan array binding signal (z-score) [2],glycan array binding signal (z-score) [3],glycan array binding signal (z-score) [4],glycan array binding signal (z-score) (Gal3S(b1-4)GlcNAc6S),glycan array binding signal (z-score) (Gal3S6S(b1-4)GlcNAc6S),glycan array binding signal (z-score) [5],glycan array binding signal (z-score) (GlcNAc(b1-3)GalNAc),glycan array binding signal (z-score) [6],glycan array binding signal (z-score) (Kdn(a2-3)Gal(b1-4)GlcNAc),glycan array binding signal (z-score) [7],glycan array binding signal (z-score) [8],glycan array binding signal (z-score) [9],glycan array binding signal (z-score) [10],glycan array binding signal (z-score) [11],glycan array binding signal (z-score) [12],glycan array binding signal (z-score) [13],glycan array binding signal (z-score) (Fuc(a1-3)GlcNAc),glycan array binding signal (z-score) [14],glycan array binding signal (z-score) (Gal(b1-3)GalNAc),glycan array binding signal (z-score) [15],glycan array binding signal (z-score) [16],glycan array binding signal (z-score) [17],glycan array binding signal (z-score) (Gal4S(b1-4)GlcNAc),glycan array binding signal (z-score) (Gal4S6S(b1-4)GlcNAc),glycan array binding signal (z-score) (Glc(b1-4)Glc),glycan array binding signal (z-score) [18],glycan array binding signal (z-score) [19],glycan array binding signal (z-score) [20],glycan array binding signal (z-score) [21],glycan array binding signal (z-score) [22],glycan array binding signal (z-score) (Neu5Ac(a2-6)GalNAc)
B1,0.301,-0.842,0.278,-0.149,0.542,1.21,5.19,0.773,3.29,-0.613,0.64,0.549,-0.22,0.583,4.19,1.53,,,,,,,,,,,,,,,,,
B2,0.303,,,,2.32,,,,,,,,,-0.275,,-0.118,1.56,-0.147,0.012,0.185,-0.117,-0.245,5.86,1.4,0.051,-0.061,-0.189,-0.144,1.35,-0.185,-0.237,-0.008,-0.28
